# In the supplement of paper PMC10338343:
# ± gives the standard deviation.
# Legend:
# [1] = system: MILI (PIWIL2) piRISC loaded with L1MC piRNA (26 nt); assay: pre-steady-state target cleavage rate (min^-1); guide: L1MC piRNA 5'p-UAACUAAAUACUAUGCAAGCUGUAGG; higher = faster piRNA-guided slicing of the target
# Summary of the method: (§1)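 The method was Cleave-'n-Seq, in which uncleaved targets from a transcribed, DNA-blocked target RNA library were sequenced after exposure to active affinity-purified piRISC carrying one synthetic guide, with or without GTSF1 partner protein. Reactions contained 0.1 nM library, 1 nM piRISC and, where present, 500 nM GTSF1 in HEPES–potassium acetate buffer at 33 °C for 0–8 or 0–960 min. Reads were normalised to depth and to weakly complementary targets, three trials were pooled, and k3 was capped at 0.0001 min^-1. The pre-steady-state cleavage rate came from a burst-and-steady-state fit.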
# [2] = system: EfPiwi piRISC loaded with L1MC piRNA (26 nt); assay: pre-steady-state target cleavage rate (min^-1); auxiliary factor: 500 nM Ephydatia muelleri Gtsf1; guide: L1MC piRNA 5'p-UAACUAAAUACUAUGCAAGCUGUAGG; MIWI and MILI are mouse PIWI proteins and EfPiwi is from a freshwater sponge; tags in brackets are library labels; higher = faster piRNA-guided slicing of the target
# Summary of the method: as §1
# [3] = auxiliary factor: 500 nM mouse GTSF1
# [4] = auxiliary factor: none (no GTSF1)
Sequence,"pre-steady-state target cleavage rate [1, 3]","pre-steady-state target cleavage rate [1, 4]",pre-steady-state target cleavage rate [2]
UCCUGCUAGAGCUUGCAUAGUAUUUUGUUA,0.172 ± 0.025,0.00521 ± 0.0022,0.00421 ± 0.0016
UCCUCCAACAGCUUGGAUAGUAUUUAGUUA,0.269 ± 0.0097,0.00646 ± 0.0021,0.0467 ± 0.011
UCCUGGUACAGCUUGCUUACUAUUUAGUUA,0.0679 ± 0.012,0.00375 ± 0.0027,0.00704 ± 0.0031
UCCUGCUAAGCUUGCAUAGUAUUUAGUUA,0.182 ± 0.018,0.00403 ± 0.0019,0.00771 ± 0.0024
UCCUGCUACAGCUUGCAUAGUAUUCAGUUA,0.244 ± 0.038,0.00294 ± 0.0021,0.00508 ± 0.0017
UCCUCCUAGAGCUUGCAUAGUAUUUAGUAA,0.201 ± 0.021,0.00313 ± 0.0024,0.00608 ± 0.0021
UCCUCCUACUGCUUGCAUAGUAUUAAGUUA,0.15 ± 0.018,0.00292 ± 0.0026,0.00682 ± 0.0034
UCCUGGAUCCGCUUGCAUAGUAUUUAGUUA,0.297 ± 0.019,0.00868 ± 0.0026,0.146 ± 0.029
UCCUCCUACAGCUUGCAUACUAUUUAGUUA,0.088 ± 0.013,0.00383 ± 0.0021,0.00904 ± 0.0032
UCCUGGAUGUCCUUGCAUAGUAUUUAAGUUA,0.173 ± 0.023,0.00879 ± 0.0027,0.0217 ± 0.0093
UCCUGCAACAGCUUGCAUAGUAUAUAGUUA,0.36 ± 0.038,0.00582 ± 0.0026,0.00844 ± 0.0024
UCCUGGAUCAGCUUGCAUAGUAUUUAGUUA [g2:g22:cont:t1A],0.267 ± 0.017,0.00864 ± 0.0019,0.0886 ± 0.017
UCCUGGAACAGCUUGCAUAGUAUUAUGUUA,0.105 ± 0.026,0.00259 ± 0.0025,0.00324 ± 0.0021
UCCUGGAUGUCGAUGCAUAGUAUUUAGUUA [g2:g17:cont:t1A],0.124 ± 0.017,0.0067 ± 0.0017,0.00648 ± 0.0023
UCCUGGAUGUGCAUUGCAUAGUAUUUAGUUA,0.182 ± 0.023,0.0119 ± 0.0039,0.0129 ± 0.0042
UCCUGGUAGUGCUUGCAUAGUAUUUAGUAA,0.191 ± 0.032,0.00505 ± 0.0031,0.00326 ± 0.0024
UCCUGCUACAGCUUGCAUUGUAUUUUGUUA,0.159 ± 0.024,0.00301 ± 0.0027,0.00346 ± 0.0021
UCCUGGAUGACCUUGCAUAGUAUUUAGUUA,0.177 ± 0.023,0.0057 ± 0.0024,0.0113 ± 0.0049
UCCUGGAUCAGCUUGCAUAGUAUUUAUUUA,0.0819 ± 0.017,0.00658 ± 0.0024,0.00293 ± 0.0028
UCCUGGAUGUGCUUGCAUAGUAUUUAGUAA,0.246 ± 0.031,0.00665 ± 0.0025,0.00442 ± 0.002
UCCUGCUACAGCUUGCAAGUAUUUAGUUA,0.138 ± 0.017,0.00374 ± 0.0027,0.00614 ± 0.0027
UCCUCCUACGGCUUGCAUAGUAUUUAGUUA,0.298 ± 0.018,0.0137 ± 0.004,0.0667 ± 0.017
UCCUGCAACAGCUUGCAUUGUAUUUAGUUA,0.262 ± 0.018,0.0076 ± 0.0027,0.0331 ± 0.0081
UCCUGGUACAGCUUGCAUAGUAGUUUAGUUA,0.217 ± 0.028,0.00833 ± 0.003,0.0074 ± 0.0029
UCCUGGAACAGCUUGCUUAGUAUAUAGUUA,0.241 ± 0.02,0.00532 ± 0.0022,0.0104 ± 0.0048

Sequence,"pre-steady-state target cleavage rate [1, 3]","pre-steady-state target cleavage rate [1, 4]",pre-steady-state target cleavage rate [2]
UCCUGGAACUGCUUGCAUAGUAUUUAGUUA,0.228 ± 0.016,0.00612 ± 0.002,0.0203 ± 0.006
UCCUGCUACAGCCUUGCAUAGUAUUUAGUUA,0.308 ± 0.025,0.00822 ± 0.0026,0.0116 ± 0.0041
UCCUCCUACCGCUUGCAUAGUAUUUAGUUA,0.305 ± 0.015,0.0125 ± 0.003,0.0865 ± 0.023
UCCUGGAUGUCGAUGCAUAUUAUUUAGUUA,0.016 ± 0.0043,0.00389 ± 0.0019,0.0047 ± 0.0036
UCCUGCUACAGCUUCCAAAGUAUUUAGUUA,0.112 ± 0.015,0.00347 ± 0.0025,0.00321 ± 0.0019
UCCUGGAUGUGCUUGCAUAGUAUAUUAGUUA,0.111 ± 0.016,0.00381 ± 0.0027,0.0043 ± 0.0034
UCCUGCUACAGCUUGGUUAGUAUUUAGUUA,0.262 ± 0.015,0.0061 ± 0.002,0.0105 ± 0.0033
UCCUGGAACAGCUUGCAUAGUAUUAAGUUA,0.212 ± 0.024,0.00457 ± 0.0019,0.00549 ± 0.0022
UCCUGGAACAGCUUGCAAAGUAUUUAGAUA,0.085 ± 0.014,0.00298 ± 0.0022,0.0036 ± 0.0024
UCCUCCUACAGCUUGCAUAGUAGUUUAGUUA,0.23 ± 0.022,0.007 ± 0.0022,0.0131 ± 0.0052
UCCUGGAUCAGCUUGCAUAGUAUGUUAGUUA,0.199 ± 0.017,0.00633 ± 0.0025,0.031 ± 0.0087
UCCUGGUACAGCCUUGCAUAGUAUUUAGUUA,0.198 ± 0.02,0.0147 ± 0.0051,0.0209 ± 0.0073
UCCUGGAUGAGCUUGCAUAGUAUUCAGUUA,0.136 ± 0.026,0.00552 ± 0.0023,0.00256 ± 0.0023
UCCUGGAUGAGCUUGCAUAGUAUUUAGUUUA,0.184 ± 0.02,0.0105 ± 0.0031,0.0215 ± 0.0067
UCCUGGUACAGCUUGCAUAGUAUUUAGUGUA,0.143 ± 0.021,0.00896 ± 0.0033,0.00435 ± 0.0027
UCCUGGAUCAGCCUUGCAUAGUAUUUAGUUA,0.249 ± 0.023,0.00595 ± 0.0023,0.0303 ± 0.0094
UCCUGGAUCUCGUUGCAUAGUAUUUAGUUA,0.198 ± 0.019,0.00544 ± 0.0024,0.0466 ± 0.011
UCCUCGAACAGCUUGCAUAGUAUUUAGUAA,0.242 ± 0.015,0.00453 ± 0.0022,0.0173 ± 0.0064
UCCUGGAUCAGCUUGCAUAGUAUAUAGUUA,0.268 ± 0.017,0.00895 ± 0.0025,0.0716 ± 0.02
UCCUGCGACAGCUUGCAUAGUAUUUAGUUA,0.298 ± 0.016,0.00828 ± 0.0026,0.0339 ± 0.0075
UCCUGGAUGUCGCUGCAUAGUAUUUAGUUA,0.0516 ± 0.0095,0.00769 ± 0.0026,0.00471 ± 0.0025
UCCUCCUAAGCUUGCAUAGUAUUUAGUUA,0.23 ± 0.015,0.00512 ± 0.002,0.0155 ± 0.0059
UCCUCCUACAGCUUGCAUAGUAUUUAGGUUA,0.251 ± 0.045,0.00312 ± 0.0031,0.00552 ± 0.0017
UCCUGGUUCAGCUUGGAUAGUAUUUAGUUA,0.191 ± 0.022,0.013 ± 0.0035,0.00792 ± 0.0035
UCCUGGAACAGCUUGCAAAGUAAUUAGUUA,0.131 ± 0.018,0.00424 ± 0.0022,0.00403 ± 0.002
